Assay results published in PubChem BioAssay (NCI).
Several values for one entry are separate records, joined by “and”; a condition that tells them apart may be missing. Equal values may be shown once. This is part of a sample that, as a whole, favours compounds with a hit. Of some 83,000 tested, about 20% had one in any assay.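 96-well plates, one dose, 48 hours. Percent growth reported; active if below 10.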 Unmarked numbers belong to inactive results. Activity calls are given as the source filed them.

System: SW-620 colon
Assay: NCI-60 one-dose screen, 48 h (100 = growth as untreated, 0 = no growth, -100 = all killed)
Settings: 10 µM
Experimental: Growth inhibition of the SW-620 human tumor cell line is measured as a screen for anti-cancer activity. Cells are grown in 96 well plates and exposed to the test compound for 48 hours. Compounds are tested at a single concentration, which is 10^-5 M for most compounds. The reported endpoint is percent growth (GI% or GIPRCNT), where numbers from 0 - 100% represent growth inhibition, and numbers from -100% - 0 represent cell death. For example, a value of 40 represents 60% growth inhibition. A value of 0 means no net growth occurred over the course of the experiment. A value of -40 indicates 40% of cells at the beginning of the experiment died by the end of the experiment. A value of -100 means all cells are dead at the end of the experiment.
NCI-60 Human Tumor Cell Lines Screen was performed using the standard one-dose NCI protocol, which is described in more detail at https://dtp.cancer.gov/discovery_development/nci-60/default.htm.
Compounds with GIPRCNT values below 10 were considered active. Activity score was based on GIPRCNT using the following formula: […]
Score is 0 for GIPRCNT values of 100 or above, 50 for GIPRCNT values of 0, and 100 for GIPRCNT values of -100.

SMILES	growth
O=C(Nc1c(Cl)cccc1Cl)Oc1cccc2cccnc12	26.8%
CN(C)C(=O)c1ccc(SC(=S)NCc2ccccc2)cc1	98.9%

Same assay, conditions: 10 µM unless noted

SMILES	growth
N#CSCC(=O)c1ccc(Cl)cc1	22.7%
O=C1c2ccccc2C(=O)N1c1ccccc1	109%
OC(CNc1ccnc2cc(Cl)ccc12)CNc1ccnc2cc(Cl)ccc12	-31.2% (active)
CN(Cc1cnc2nc(N)nc(N)c2n1)c1ccc(C(=O)NC(CCC(=O)O)C(=O)O)cc1 (stereo not given)	27.5%
COc1ccccc1/C=C\C(=O)c1ccccc1	2.63% (active)
CC(C)(C)c1ccc(O)c(C2CCCCC2)c1	99.6%
C/C=C1\SC(=S)NC1=O	112%
Cc1c2ccccc2c(C)c2c1ccc1ccccc12	99.9%
Cc1cc2nc(CS)[nH]c2cc1C	84.7%
CN(C)c1ccc(C(=C2C=CC(=[N+](C)C)C=C2)c2ccc(N(C)C)cc2)cc1 (tested in a mixture with another compound)	-72.3% (active)
CCC1OC(OC)C=CC1=O (stereo not given)	100%
CC(C)(C)CC(C)(C)c1ccc(OCCSC(=N)N)cc1	-12.1% (active)
Cn1c2ccccc2c2nnc(N/N=C/c3ccccn3)nc21	31.3%
C=C(Cl)C(=NC(C)(C)C)Nc1ccccc1C	72.5%
N#CSCc1ccc(Cl)c(CSC#N)c1	20.4%
O=[N+]([O-])c1ccc2c(N=Nc3ccc4ccccc4c3O)c(O)cc(S(=O)(=O)O)c2c1	92.2%
Cc1ccnc2c1ccc1c(C)ccnc12	30.2%
CC1(C)CC([P+](c2ccccc2)(c2ccccc2)c2ccccc2)=NN1	47.6%

SMILES	growth
O=C1C2=C(Nc3cc([N+](=O)[O-])ccc3N2)OC1c1c2ccccc2cc2ccccc12 (stereo not given)	21.8%
CC(=O)Nc1cccc2cc(O)ccc12	104% and 92% and 98.7%
Cc1ccc(C(=Nc2ccccc2)N=P(c2ccccc2)(c2ccccc2)c2ccccc2)cc1	-40.7% (active)
CCC(CCCN(CC)CCc1ccccc1)OC(=O)c1cc(OC)c(OC)c(OC)c1 (stereo not given)	82.9%
CNc1ccc(N)cc1	104%
O=C(/C=C/C=C/c1ccccc1)c1ccco1	62.4%
COc1cc(NS(C)(=O)=O)ccc1Nc1c2ccccc2nc2ccccc12	41.5% [2.5 µM]
Oc1c(Br)c(Br)c(O)c(Br)c1Br	8.91% (active)
S=C(NCCNC(=S)[S][Sn]([c]1ccccc1)([c]1ccccc1)[c]1ccccc1)[S][Sn]([c]1ccccc1)([c]1ccccc1)[c]1ccccc1	-97.5% (active)
COC(=O)c1nc(=S)[nH]c(C(=O)OC)c1C(=O)c1ccccn1	43.3%
C1=C(c2ccccc2)C(c2ccc(OCCN3CCCCC3)cc2)Oc2ccccc21 (stereo not given)	16.2%
C=CCOc1ccc(N=NC(C#N)C#N)cc1	40.4%
CNc1ccc2c(c1)c1ccccc1n2C	111%
CC1=CC(O)C2CC1C2(C)C (stereo not given)	105% and 108%
CC(C)c1ccc2nc3ccc(C(=O)NCCN4CCN(c5ccccc5)CC4)cn3c(=O)c2c1	87.4%
COC(=O)c1nc(=S)[nH]c(C(=O)OC)c1C(=O)c1ccc2ccccc2c1	101%
Cc1cc(N)c2ccccc2[n+]1CCCCCCCCCC[n+]1c(C)cc(N)c2ccccc21	11.6% and 18.1%
CN(C)C(=O)SC1=C(c2c(Cl)cccc2Cl)C(=O)c2ccccc21	-83.9% (active)

Same assay, conditions: 100 µM

SMILES	growth
O=C(Nc1c(Cl)cccc1Cl)Oc1cccc2cccnc12	23.5%
CN(C)C(=O)c1ccc(SC(=S)NCc2ccccc2)cc1	-35.8% (active)
